The record followed here is PubChem BioAssay (EPA / NIEHS).

Results filed as inconclusive are left out. Calls of active or inactive are those of the source. Rule for the calls, unless noted: active = hit-call score of the fitted dose curve at least 0.9, where 1 is the maximum; inactive = score below 0.9.

The nature of the first assay: CCTE_Mundy_HCI_Cortical_Synap_Neur_Matur_NeuriteSpotCountPerNeuron: CCTE's Synaptogenesis and Neurite Maturation Assay in rat cortical cells for Neurite Spot Count per Neuron Count, Mundy Lab (AID 2284215). In short, it runs like this: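 Rat primary cortical cultures given AraC at DIV 5, dosed from DIV 7 to DIV 12 with media change. Fixed, stained for MAP2, synaptophysin and Hoechst; neurite-associated synaptophysin puncta per neuron quantified by high-content imaging versus DMSO.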
Take `CC(C)O`: the compound was called inactive.

Take `F`: the result was inactive.

Take `CC(=O)N[C@@H](CC(=O)O)C(=O)O`: the result was inactive.

In the case of `CCCCCC=C(C)C(CC)CCO` (stereo not drawn), the compound was called inactive.

Take `BrC1CC(Br)CC(Br)CC(Br)CC(Br)CC(Br)C1` (stereo not drawn): the AC50 was 3.23 µM (active).

In the case of `C[C@@H]1CC[C@@H](C(C)(C)O)[C@H](O)C1`, the compound was classed as inactive.

Turning to `CC(C)c1nn(C(=O)NC(C)(C)C)c(=O)n1N`, the compound was classed as inactive.

Consider `[O]=[V]([OH])([OH])[OH]`, for which the AC50 is 11.6 µM (active).

In the case of `CCc1ccccc1`, the outcome was inactive.

With `CN(C)CCCn1cc(C2=C(c3c[nH]c4ccccc34)C(=O)NC2=O)c2ccccc21`, the compound was called inactive.

On to `CCCCCC(C)(CC)C(=O)NC` (stereo not drawn), for which the outcome was inactive.

For `Cc1[nH]n(C)c(=O)c1C(=O)c1ccc(C(F)(F)F)cc1S(C)(=O)=O`, the compound was called inactive.

With `CC(CNC(=S)[S-])NC(=S)[S-].[Zn+2]` (stereo not drawn), the AC50 is 50 µM (active).

Consider `C[C@@H]1CCO[C@H]2Cn3cc(C(=O)NCc4ccc(F)cc4F)c(=O)c(O)c3C(=O)N12`, for which the AC50 was 3.63 µM (active).

A further assay in a line: CCTE_Mundy_HCI_Cortical_Synap_Neur_Matur_CellBodySpotCount: CCTE's Synaptogenesis and Neurite Maturation Assay in rat cortical cells for Cell Body Spot Count, Mundy Lab (AID 2284223). In short, it runs like this:
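Primary rat cortical cultures, AraC added at DIV 5; dosed DIV 7 through DIV 12 […]. Fixed, stained for MAP2 and synaptophysin with Hoechst; cell body-associated synaptophysin puncta per neuron counted by high-content imaging, loss vs DMSO.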
For `CC(C)O`, the outcome was inactive.

Consider `F`, for which the call was inactive.

In the case of `CC(=O)N[C@@H](CC(=O)O)C(=O)O`, the compound was classed as inactive.

For `CCCCCC=C(C)C(CC)CCO` (stereo not drawn), the result was inactive.

Regarding `BrC1CC(Br)CC(Br)CC(Br)CC(Br)CC(Br)C1` (stereo not drawn), the AC50 was 3.8 µM (active).

In the case of `C[C@@H]1CC[C@@H](C(C)(C)O)[C@H](O)C1`, the outcome was inactive.

In the case of `CC(C)c1nn(C(=O)NC(C)(C)C)c(=O)n1N`, the outcome was inactive.

Regarding `[O]=[V]([OH])([OH])[OH]`, the AC50 was 44.3 µM (active).

Turning to `CCc1ccccc1`, the compound was called inactive.

`CN(C)CCCn1cc(C2=C(c3c[nH]c4ccccc34)C(=O)NC2=O)c2ccccc21`: the compound was classed as inactive.

With `CCCCCC(C)(CC)C(=O)NC` (stereo not drawn), the outcome was inactive.

Turning to `Cc1[nH]n(C)c(=O)c1C(=O)c1ccc(C(F)(F)F)cc1S(C)(=O)=O`, the call was inactive.

As for `CC(CNC(=S)[S-])NC(=S)[S-].[Zn+2]` (stereo not drawn), the result was inactive.

Turning to `C[C@@H]1CCO[C@H]2Cn3cc(C(=O)NCc4ccc(F)cc4F)c(=O)c(O)c3C(=O)N12`, the outcome was inactive.

The next assay in a line: CCTE_Mundy_HCI_hNP1_Pro_ResponderAvgInten: CCTE's Proliferation Assay in human neuroprogenitor cells, Mundy Lab (AID 2284224; active = hit-call score of the fitted dose curve at least 0.9, where 1 is the maximum;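 note: human neural progenitor cells hNP1 derived from WA09 embryonic stem cells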). In short, it runs like this: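 Proliferation read as average intensity of BrdU-positive cells, imaged at 26.25 h post-dosing: chemical exposure started after 40–44 h culture, BrdU during final 4 h, paraformaldehyde fixation. Positive-direction fit relative to DMSO.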
For `CC(C)O`, the outcome was inactive.

Regarding `CC(=O)N[C@@H](CC(=O)O)C(=O)O`, the result was inactive.

As to `CCCCCC=C(C)C(CC)CCO` (stereo not drawn), the result was inactive.

With `BrC1CC(Br)CC(Br)CC(Br)CC(Br)CC(Br)C1` (stereo not drawn), the AC50 was 7.21 µM (active).

`CC(C)c1nn(C(=O)NC(C)(C)C)c(=O)n1N`: the result was inactive.

Consider `CCCCCC(C)(CC)C(=O)NC` (stereo not drawn), for which the compound was classed as inactive.

Turning to `CC(CNC(=S)[S-])NC(=S)[S-].[Zn+2]` (stereo not drawn), the result was inactive.

`C[C@@H]1CCO[C@H]2Cn3cc(C(=O)NCc4ccc(F)cc4F)c(=O)c(O)c3C(=O)N12`: the AC50 is 15.6 µM (active).

Another assay in a line: UKN4_HCS_LUHMES_cell_viability: Viability Assessment in the University of Konstanz (UKN) Leist Lab Neurite Outgrowth Assay in human LUHMES cells (UKN4) (AID 2284232). The gist of the method: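 LUHMES precursors differentiated 2 days, replated at 30000 cells/well without cAMP/GDNF, then compound-treated 24 h. Viability from Hoechst H-33342 and calcein-AM live staining (30 min) by high-content fluorescence imaging; bidirectional fit versus DMSO.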
With `CC(=O)OC/N=[N+](\C)[O-]`, the result was inactive.

With `Brc1cc(Br)c(Oc2cc(Br)c(Br)cc2Br)cc1Br`, the compound was classed as inactive.

On to `Cc1ccccc1`, for which the compound was classed as inactive.

Take `O.O=S(=O)([O-])[O-].[Mn+2]`: the compound was called inactive.

Another assay can be described thus: UKN2_HCS_IMR90_cell_viability: Viability Assessment in the University of Konstanz (UKN) Leist Lab Neural Crest Cell Migration Assay in human induced IMR90 Pluripotent Stem Cells (UKN2) (AID 2284233).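 Note: viability of neural crest cells differentiated from IMR90 iPSC measured by calcein-AM fluorescence imaging.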 The gist of the method: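 Neural crest cells derived from IMR90 iPSC migrate into a stopper-free zone for 24 h in EGF/FGF medium, then are exposed to compound for 24 h. Viability assessed by calcein-AM and Hoechst staining with high-content imaging, fitted bidirectionally versus DMSO.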
As to `CC(=O)OC/N=[N+](\C)[O-]`, the compound was called inactive.

With `Brc1cc(Br)c(Oc2cc(Br)c(Br)cc2Br)cc1Br`, the compound was classed as inactive.

As to `CC(C)O`, the outcome was inactive.

In the case of `Cc1ccccc1`, the call was inactive.

On to `CC(=O)N[C@@H](CC(=O)O)C(=O)O`, for which the outcome was inactive.

Consider `CCCCCC=C(C)C(CC)CCO` (stereo not drawn), for which the compound was called inactive.

For the compound `BrC1CC(Br)CC(Br)CC(Br)CC(Br)CC(Br)C1` (stereo not drawn), the outcome was inactive.

Turning to `C[C@@H]1CC[C@@H](C(C)(C)O)[C@H](O)C1`, the call was inactive.

`CC(C)c1nn(C(=O)NC(C)(C)C)c(=O)n1N`: the result was inactive.

For `CCc1ccccc1`, the compound was classed as inactive.

With `O.O=S(=O)([O-])[O-].[Mn+2]`, the AC50 was 50 µM (active).

On to `CCCCCC(C)(CC)C(=O)NC` (stereo not drawn), for which the compound was called inactive.

As for `Cc1[nH]n(C)c(=O)c1C(=O)c1ccc(C(F)(F)F)cc1S(C)(=O)=O`, the compound was classed as inactive.

As to `CC(CNC(=S)[S-])NC(=S)[S-].[Zn+2]` (stereo not drawn), the outcome was inactive.

As to `C[C@@H]1CCO[C@H]2Cn3cc(C(=O)NCc4ccc(F)cc4F)c(=O)c(O)c3C(=O)N12`, the compound was classed as inactive.

A further assay in a line: CCTE_Mundy_HCI_Cortical_NOG_NeuronCount: CCTE's Neurite Outgrowth Assay in rat cortical cells for Neuron Count, Mundy Lab (AID 2284236; active = hit-call score of the fitted dose curve at least 0.9, where 1 is the maximum;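 note: neurons counted by imaging betaIII-tubulin and Hoechst stained cortical cells; cells exposed to compound for about 48 hours before fixation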). In short, it runs like this:
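Read-out: neuron number by high-content imaging of betaIII-tubulin (Alexa Fluor-488) and Hoechst-labelled rat primary cortical cells.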
With `CC(C)O`, the call was inactive.

Regarding `CCN(CC)CCCC(C)Nc1nc(C)cc(Nc2ccc3nc(C)cc(N)c3c2)n1` (stereo not drawn), the compound was classed as inactive.

In the case of `CC(=O)N[C@@H](CC(=O)O)C(=O)O`, the compound was called inactive.

As to `CCCCCC=C(C)C(CC)CCO` (stereo not drawn), the outcome was inactive.

As to `BrC1CC(Br)CC(Br)CC(Br)CC(Br)CC(Br)C1` (stereo not drawn), the AC50 is 9.27 µM (active).

Turning to `C[C@@H]1CC[C@@H](C(C)(C)O)[C@H](O)C1`, the compound was classed as inactive.

For `CC(C)c1nn(C(=O)NC(C)(C)C)c(=O)n1N`, the compound was called inactive.

For the compound `CCc1ccccc1`, the result was inactive.

As for `CN(C)CCCn1cc(C2=C(c3c[nH]c4ccccc34)C(=O)NC2=O)c2ccccc21`, the compound was called inactive.

As for `CCCCCC(C)(CC)C(=O)NC` (stereo not drawn), the result was inactive.

For `[Li+]`, the result was inactive.

With `Cc1[nH]n(C)c(=O)c1C(=O)c1ccc(C(F)(F)F)cc1S(C)(=O)=O`, the compound was classed as inactive.

Turning to `CC(CNC(=S)[S-])NC(=S)[S-].[Zn+2]` (stereo not drawn), the AC50 is 19.2 µM (active).

As to `C[C@@H]1CCO[C@H]2Cn3cc(C(=O)NCc4ccc(F)cc4F)c(=O)c(O)c3C(=O)N12`, the compound was called inactive.

Another assay is described as follows: CCTE_Mundy_HCI_Cortical_NOG_BPCount: CCTE's Neurite Outgrowth Assay in rat cortical cells for Branch Point Count, Mundy Lab (AID 2284237).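 For AC50: branch points counted about two days after chemical exposure.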 The gist of the method:
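Measured 50.33 h after dosing, this morphology endpoint uses rat primary cortical cultures labelled for betaIII-tubulin. Branch points are quantified by high-content imaging, with DMSO as negative control and baseline.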
For the compound `CC(C)O`, the outcome was inactive.

`F`: the result was inactive.

With `CCN(CC)CCCC(C)Nc1nc(C)cc(Nc2ccc3nc(C)cc(N)c3c2)n1` (stereo not drawn), the compound was classed as inactive.

With `CC(=O)N[C@@H](CC(=O)O)C(=O)O`, the result was inactive.

`CCCCCC=C(C)C(CC)CCO` (stereo not drawn): the result was inactive.

Turning to `BrC1CC(Br)CC(Br)CC(Br)CC(Br)CC(Br)C1` (stereo not drawn), the AC50 was 8.4 µM (active).

As for `C[C@@H]1CC[C@@H](C(C)(C)O)[C@H](O)C1`, the result was inactive.

As for `CC(C)c1nn(C(=O)NC(C)(C)C)c(=O)n1N`, the result was inactive.

With `CCc1ccccc1`, the call was inactive.

As for `CCCCCC(C)(CC)C(=O)NC` (stereo not drawn), the compound was classed as inactive.

Turning to `[Li+]`, the result was inactive.

Consider `Cc1[nH]n(C)c(=O)c1C(=O)c1ccc(C(F)(F)F)cc1S(C)(=O)=O`, for which the result was inactive.

As for `CC(CNC(=S)[S-])NC(=S)[S-].[Zn+2]` (stereo not drawn), the AC50 is 22.2 µM (active).

Turning to `C[C@@H]1CCO[C@H]2Cn3cc(C(=O)NCc4ccc(F)cc4F)c(=O)c(O)c3C(=O)N12`, the compound was classed as inactive.
